From ChEMBL document CHEMBL3433997, “St. Jude Leishmania screening dataset” (2016)
Where “and” joins values, the source holds several entries; their conditions need not be identical. Equal entries are not always repeated.

What was measured:
Type in all cases: functional
[1] = molecular target: Solute carrier family 2, facilitated glucose transporter member 1 (Homo sapiens) (UniProt P11166); assay: ST_JUDE_LEISH: Cytotoxicity at 2uM final concentration against transgenic Leishmania Mexicana promastigotes LmGLUT1 that are glucose transport deficient and complemented with the human glucose transporter GLUT1. Activity is measured by DNA content using SYBR green in vitro
[2] = molecular target: Hexose transporter 1 (Plasmodium falciparum) (UniProt O97467); assay: ST_JUDE_LEISH: Cytotoxicity at 2uM final concentration against transgenic Leishmania Mexicana promastigotes LmPfHT that are glucose transport deficient and complemented with the Plasmodium falciparum hexose transporter. Activity is measured by DNA content using SYBR green in vitro
[3] = molecular target: Glucose transporter (Leishmania mexicana) (UniProt O61059); assay: ST_JUDE_LEISH: Cytotoxicity at 2uM final concentration against transgenic Leishmania Mexicana promastigotes LmGT2 that are glucose transport deficient and complemented with the L. Mexicana glucose transporter 2. Activity is measured by DNA content using SYBR green in vitro

Sequence of Solute carrier family 2, facilitated glucose transporter member 1 (Homo sapiens) (P11166 whole entry): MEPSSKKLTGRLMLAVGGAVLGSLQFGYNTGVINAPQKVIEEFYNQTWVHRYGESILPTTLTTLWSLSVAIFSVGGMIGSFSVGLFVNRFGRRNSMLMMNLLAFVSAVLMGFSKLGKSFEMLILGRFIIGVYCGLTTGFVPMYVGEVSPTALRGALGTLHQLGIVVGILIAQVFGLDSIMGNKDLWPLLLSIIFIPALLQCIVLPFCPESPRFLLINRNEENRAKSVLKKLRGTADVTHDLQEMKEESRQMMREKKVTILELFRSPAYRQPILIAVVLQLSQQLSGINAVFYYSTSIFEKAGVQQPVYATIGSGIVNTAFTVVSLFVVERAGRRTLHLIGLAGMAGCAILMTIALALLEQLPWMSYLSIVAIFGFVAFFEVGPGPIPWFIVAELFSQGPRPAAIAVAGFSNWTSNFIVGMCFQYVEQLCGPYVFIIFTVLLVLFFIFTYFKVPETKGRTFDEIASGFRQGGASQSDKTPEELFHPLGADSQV

CC(C)CCN(Cc1cncn1Cc1cccc(C(F)(F)F)c1)C(=O)c1ccccc1C#N
inhibition [1]: -3.54% | inhibition [2]: -0.35% | inhibition [3]: 0.86%

CCC1N=C(N)N=C(N)N1OCc1ccc(Cl)c(Cl)c1 (stereo not given)
inhibition [1]: -0.58% | inhibition [2]: 0.09% | inhibition [3]: -0.8%

Cc1cc(OCCCN2CCC(NS(=O)(=O)c3cccc(Br)c3)CC2)c2ccccc2n1
inhibition [1]: 10.9% | inhibition [2]: 9.48% | inhibition [3]: 9.99%

O=c1c(NCCCN(Cc2ccc(F)cc2)c2ccccn2)c(NCc2cccnc2)c1=O
inhibition [1]: 1.33% | inhibition [2]: 1.81% | inhibition [3]: 1.65%

CC(=O)Nc1ccc(CN2Cc3ccc(NC(=O)Nc4ccc(Oc5ccccc5)cc4)cc3C2)s1
inhibition [1]: 1.61% | inhibition [2]: -0.21% | inhibition [3]: 1.94%

CN(Cc1cnc2nc(N)nc(N)c2n1)c1ccc(C(=O)N[C@@H](CCC(=O)O)C(=O)O)cc1
inhibition [1]: 3.29% and 4.83% and 0.58% | inhibition [2]: 2.33% and 2.91% and 0.06% | inhibition [3]: -0.37% and 1.34% and 3.42%

O=C(C=Cc1ccc(Cl)c(Cl)c1)NCCCCCN1CCC(c2n[nH]c3ccccc23)CC1
inhibition [1]: 1.5% | inhibition [2]: 2.15% | inhibition [3]: 1.44%

C=CCC(CC=C)N1C(=O)C(c2ccccc2)(c2ccccc2)N=C1N
inhibition [1]: 0.75% | inhibition [2]: -0.83% | inhibition [3]: 0.62%

O=C(/C=C/c1ccc(C(F)(F)F)cc1)NCCCCCN1CCCN(C(=O)Nc2ccc(Cl)cc2)CC1
inhibition [1]: 5.01% | inhibition [2]: 4.49% | inhibition [3]: 1.84%

CN1CCN(CCCN(Cc2ccc(-c3cccc(CNCc4ccc5c(c4)OCO5)c3)cc2)C(=O)Nc2ccccc2)CC1
inhibition [1]: 4.2% | inhibition [2]: 4.92% | inhibition [3]: 4.03%

Cc1cccc2nc(-c3ccc(-c4cccc(CN5CCC(N)C5)c4)s3)[nH]c12 (stereo not given)
inhibition [1]: 9.02% | inhibition [2]: 8.9% | inhibition [3]: 8.23%

COc1cc(OC)c(NC(=O)COc2ccc(C)cc2)cc1Cl
inhibition [1]: 1.6% | inhibition [2]: 1.59% | inhibition [3]: 3.07%

CC(C)c1ccc(N2CCN(CCCCNC(=O)c3ccc(NC(=O)c4cc(Cl)cc(Cl)c4)cc3)CC2)cc1
inhibition [1]: -0.22% | inhibition [2]: 1.11% | inhibition [3]: 1.9%

O=c1cc(NCCCNCc2cccc(I)c2)[nH]c2ccccc12
inhibition [1]: 0.98% | inhibition [2]: 0.27% | inhibition [3]: -0.58%

Cc1[nH]c(C)c(-c2ccc(Oc3ccc(Cl)cc3)cc2)c(=O)c1C
inhibition [1]: 11.4% | inhibition [2]: 30.5% | inhibition [3]: 1.29%

Cc1[nH]c(C)c(-c2ccc(OCCSc3ccncc3)cc2)c(=O)c1Br
inhibition [1]: 1.9% | inhibition [2]: -0.1% | inhibition [3]: 0.05%

CN(C)CCNCc1ccc(-c2ccc3c(Nc4ccc(Cl)cc4F)ccnc3c2)o1
inhibition [1]: 1.23% | inhibition [2]: 0.82% | inhibition [3]: -1.76%

COc1cc(CCNCC(O)c2ccc([N+](=O)[O-])c(OCc3ccccc3)c2)cc(OC)c1OC (stereo not given)
inhibition [1]: -0.46% | inhibition [2]: 1.28% | inhibition [3]: 0.48%

COc1cc(Cc2cnc(N)nc2N)cc(OCCCCc2nnn[nH]2)c1OC
inhibition [1]: -0.47% | inhibition [2]: 1.16% | inhibition [3]: -0.95%

CO/C(=C\C=C\c1cc2cc(Cl)c(Cl)cc2[nH]1)C(=O)NCCCN1CCN(c2cccc(CCO)c2)CC1
inhibition [1]: -0.14% | inhibition [2]: 1.35% | inhibition [3]: -0.1%

CC(=O)Oc1c(Br)c(C)nc(C)c1-c1ccc(Oc2ccc(OC(F)(F)F)cc2)cc1
inhibition [1]: 1.58% | inhibition [2]: 0.11% | inhibition [3]: 0.37%

Cc1ccccc1Nc1nc(Nc2ccccc2)c2ccccc2n1
inhibition [1]: 38.8% | inhibition [2]: 44% | inhibition [3]: 13%

Cc1ccc(CNC(=O)[C@H](Cc2ccccc2)Nc2cc(C)nc(Nc3ccccc3)n2)cc1
inhibition [1]: 7.2% | inhibition [2]: 6.84% | inhibition [3]: 4.59%

CN(Cc1ccc(C#N)cc1)C1CCN(c2cc(NC(=O)c3ccc(F)cc3)ccn2)CC1
inhibition [1]: 1.28% | inhibition [2]: 2.79% | inhibition [3]: -1.93%

COc1ccc(Cn2c(Nc3cccc(C(F)(F)F)c3)nc3ccc(C(=O)NCCN4CCCC4)cc32)cc1Cl
inhibition [1]: 8.87% | inhibition [2]: 6.74% | inhibition [3]: 14.2%

COc1ccc2ccccc2c1C=NNc1ccnc2cc(Cl)ccc12
inhibition [1]: 1.99% | inhibition [2]: 0.95% | inhibition [3]: 1.17%

CN(C)C(=O)O[C@@H]1CN[C@H](C#Cc2cc3ncnc(Nc4ccc5c(cnn5Cc5cccc(F)c5)c4)c3s2)C1
inhibition [1]: 10.1% | inhibition [2]: 9.66% | inhibition [3]: 10.1%

CC(C)CCNC(=N)Nc1ccc(OCCCOc2ccc(NC(=N)NCCC(C)C)cc2)cc1
inhibition [1]: 0.62% | inhibition [2]: -1.4% | inhibition [3]: -0.91%

Cc1cccc(CN2CCCN(Cc3cccc(C(=O)Nc4ccc(C(C)(C)C)cc4)c3)CC2)c1
inhibition [1]: 3.43% | inhibition [2]: 2.22% | inhibition [3]: 1.26%

CCC(C)CN1CCN(c2ccc(NC(=O)c3cccs3)cc2)CC1C (stereo not given)
inhibition [1]: 0.37% | inhibition [2]: 0.02% | inhibition [3]: 1.01%

COc1ccc2cc(C(c3nnnn3CC3CCCO3)N3CCc4ccccc43)c(=O)[nH]c2c1 (stereo not given)
inhibition [1]: 2.55% | inhibition [2]: 3.26% | inhibition [3]: 2.23%

N#Cc1cccc(C(=O)Nc2cccc(-c3cccc(CN4CCNCC4)c3)c2)c1
inhibition [1]: 4.13% | inhibition [2]: 6.34% | inhibition [3]: 3.25%

COc1cccc(NC(=O)[C@H](C)n2c(=O)[nH]c3ccccc3c2=O)c1
inhibition [1]: 10.9% | inhibition [2]: 14.1% | inhibition [3]: 7.45%

COc1cc2nc(N3CCC(CNC(=O)c4ccc(-c5ccc(C(F)(F)F)cc5)cc4)CC3)nc(N)c2cc1OC
inhibition [1]: 2.82% | inhibition [2]: 2.34% | inhibition [3]: -0.23%

CN(C)CCCNc1ncnc2c1[nH]c1ccc(Br)cc12
inhibition [1]: 1.44% | inhibition [2]: 2.41% | inhibition [3]: 1.04%
